Among all 310,000 compounds or so, about 14,000 (4.5%) showed an effect of 50% or more. The effect is printed as a negative number. What follows is part of a selection rich in strong results, with near analogues and random picks from the rest.
What follows are compounds tested against human ether-à-go-go-related gene (hERG) potassium channel (human, UniProt Q12809) (assay: primary screen, population patch clamp on CHO cells stably expressing hERG; higher = less effect of the substance).
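Note: peak tail current of the secondary pulse compared with the same well before compound.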

Chain of human ether-à-go-go-related gene (hERG) potassium channel (Q12809 whole entry, looked up): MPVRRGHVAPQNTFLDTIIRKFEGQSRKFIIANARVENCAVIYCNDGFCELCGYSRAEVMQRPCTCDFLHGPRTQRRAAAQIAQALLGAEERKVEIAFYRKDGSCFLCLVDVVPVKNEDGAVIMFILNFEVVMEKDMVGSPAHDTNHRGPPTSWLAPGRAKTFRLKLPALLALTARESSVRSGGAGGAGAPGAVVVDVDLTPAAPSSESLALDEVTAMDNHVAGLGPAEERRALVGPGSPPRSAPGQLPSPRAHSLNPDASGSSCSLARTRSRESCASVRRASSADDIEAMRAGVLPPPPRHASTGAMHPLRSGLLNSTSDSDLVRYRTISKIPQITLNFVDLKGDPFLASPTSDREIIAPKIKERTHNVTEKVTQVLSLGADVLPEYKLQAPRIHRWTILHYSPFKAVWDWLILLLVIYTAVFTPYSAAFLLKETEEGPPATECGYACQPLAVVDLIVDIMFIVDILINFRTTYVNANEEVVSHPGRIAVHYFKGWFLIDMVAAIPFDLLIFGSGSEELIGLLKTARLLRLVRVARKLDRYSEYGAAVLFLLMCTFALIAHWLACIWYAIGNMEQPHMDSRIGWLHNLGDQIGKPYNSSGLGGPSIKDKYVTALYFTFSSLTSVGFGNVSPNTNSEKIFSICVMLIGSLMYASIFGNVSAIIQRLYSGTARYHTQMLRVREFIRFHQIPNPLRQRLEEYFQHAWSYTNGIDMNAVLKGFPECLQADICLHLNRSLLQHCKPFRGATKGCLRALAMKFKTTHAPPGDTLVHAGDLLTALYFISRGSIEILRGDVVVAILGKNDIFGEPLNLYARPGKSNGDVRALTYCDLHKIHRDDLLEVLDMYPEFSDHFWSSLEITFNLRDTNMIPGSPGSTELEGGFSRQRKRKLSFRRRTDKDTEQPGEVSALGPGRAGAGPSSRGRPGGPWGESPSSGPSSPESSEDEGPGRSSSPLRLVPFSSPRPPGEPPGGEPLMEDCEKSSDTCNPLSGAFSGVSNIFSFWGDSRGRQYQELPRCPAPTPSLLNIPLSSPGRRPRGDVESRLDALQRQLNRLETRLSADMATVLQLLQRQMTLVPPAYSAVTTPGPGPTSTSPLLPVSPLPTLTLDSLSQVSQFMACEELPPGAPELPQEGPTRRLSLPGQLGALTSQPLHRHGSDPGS

First: Cc1cc(C(=O)OCC(=O)Nc2nccs2)c2ccccc2n1
Second: Cc1cc(C(=O)Nc2c(C)nn(Cc3ccccc3)c2C)on1
The “hERG current change (%, negative = inhibition) at 10uM” value of the first is lower: 1.22% for the first, 1.26% for the second.

Going from `Cc1cc(C)c2c(n1)nn1c(C)c(CCC(=O)NCc3ccco3)c(C)nc21` to `CC(=O)c1cc2c(cc1NC(=O)CCc1c(C)nc3ncnn3c1C)OCO2`, the “hERG current change (%, negative = inhibition) at 10uM” value rises from -12.1% to -10.1%.

Compared with `CCOC(=O)CSc1nnc2n1C(C)(C)Cc1ccccc1-2`, `CCn1nc(C)c(NC(=O)c2ccc(Cl)cc2)c1C` is higher in “hERG current change (%, negative = inhibition) at 10uM” value: -4.66% for the first, 5.72% for the second.

First: CCOc1cc(C(=O)N=c2sccn2C)cc(Br)c1OC
Second: COc1cccc(CN2CC(C(=O)NCCSc3nnnn3C)CCC2=O)c1 (centres unmarked)
The “hERG current change (%, negative = inhibition) at 10uM” value of the first is lower: 8.84% for the first, 18% for the second.

Compared with `CNC(=O)COC(=O)c1ccc(NC(=O)CC#N)cc1`, `CCN(CC)P(=O)(Nc1ccc([N+](=O)[O-])cc1)c1c(C)nn(CCC#N)c1NC(=O)c1ccc(Cl)cc1` (centres unmarked) is lower in “hERG current change (%, negative = inhibition) at 10uM” value: 11.9% for the first, -56.9% for the second.

Going from `CCN(CC(=O)Nc1c(F)cccc1F)C(=O)c1ccc2c(c1)S(=O)(=O)N=C1CCCCCN12` to `Cc1nn(Cc2ccc(Cl)cc2)c(C)c1NC(=O)c1ccc([N+](=O)[O-])cc1`, the “hERG current change (%, negative = inhibition) at 10uM” value falls from 9.69% to -72.6%.

First: Cc1cc(C(=O)Nc2c(C)nn(Cc3ccc(Cl)cc3)c2C)no1
Second: Cc1nn(Cc2ccc(Cl)cc2)c(C)c1NC(=O)c1c(-c2ccccc2)noc1C
The “hERG current change (%, negative = inhibition) at 10uM” value of the first is higher: -15.4% for the first, -65.1% for the second.

First: Cc1nn(Cc2ccccc2)c(C)c1NC(=O)Cn1nc([N+](=O)[O-])c(Cl)c1C
Second: Cc1nn(Cc2ccccc2)c(C)c1NC(=O)c1ccc([N+](=O)[O-])cc1[N+](=O)[O-]
The “hERG current change (%, negative = inhibition) at 10uM” value of the first is higher: -10.4% for the first, -57% for the second.

First: Cc1onc(-c2ccccc2)c1C(=O)NCc1ccc(Cl)cc1
Second: O=C(Nc1cnn(Cc2ccc(Cl)cc2)c1)c1ccc([N+](=O)[O-])cc1
The “hERG current change (%, negative = inhibition) at 10uM” value of the first is higher: 13.8% for the first, -31.4% for the second.

Going from `CCN(CC)P(=O)(Nc1ccc([N+](=O)[O-])cc1)c1c(C)nn(CCC#N)c1NC(=O)c1ccc(Cl)cc1Cl` (centres unmarked) to `CCN(CC)P(=O)(Nc1ccc(Br)cc1)c1c(C)nn(CCC#N)c1NC(=O)c1ccc(Cl)cc1` (centres unmarked), the “hERG current change (%, negative = inhibition) at 10uM” value rises from 3.17% to 7.19%.

Compared with `C=CCNC(=S)Nc1ccc(OC)c(S(=O)(=O)N2CCOCC2)c1`, `C=CCn1c(N)c(C(=O)NCc2cccnc2)sc1=S` is lower in “hERG current change (%, negative = inhibition) at 10uM” value: -10.3% for the first, -35.1% for the second.

In the case of `CC(C)(C)C(=O)Nc1ccc(N=Nc2ccccc2)cc1`, the “hERG current change (%, negative = inhibition) at 10uM” value is reported as -0.305%.

— paper PMC4336329 (PLoS ONE, 2015)
